# Reference: PubChem BioAssay AID493220 (National Center for Advancing Translational Sciences (NCATS), 2011)
# Records with an inconclusive call do not appear. Calls of active or inactive are those of the source. The call rests on the fitted dose curve.
# Target: Polyunsaturated fatty acid lipoxygenase ALOX15 (Homo sapiens) (UniProt P16050)
# Test: Inhibitors of 12-hLO (12-human lipoxygenase): 15hLO-1 Cuvette-Based Inhibition Counterscreen Assay for 12hLO Followup Compounds
# Settings: purified 15hLO-1, UV 234 nm product formation
# Procedure, shortened: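 In a cuvette, reactions were started by adding 50-200 nM human 15hLO-1 to 10 uM arachidonic acid (pH 8.0 HEPES, 0.01% Triton X-100). Absorbance at 234 nm was followed to completion. Enzymatic rates at typically five inhibitor concentrations gave IC50.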
# Sequence of Polyunsaturated fatty acid lipoxygenase ALOX15 (Homo sapiens) (P16050 whole entry, looked up): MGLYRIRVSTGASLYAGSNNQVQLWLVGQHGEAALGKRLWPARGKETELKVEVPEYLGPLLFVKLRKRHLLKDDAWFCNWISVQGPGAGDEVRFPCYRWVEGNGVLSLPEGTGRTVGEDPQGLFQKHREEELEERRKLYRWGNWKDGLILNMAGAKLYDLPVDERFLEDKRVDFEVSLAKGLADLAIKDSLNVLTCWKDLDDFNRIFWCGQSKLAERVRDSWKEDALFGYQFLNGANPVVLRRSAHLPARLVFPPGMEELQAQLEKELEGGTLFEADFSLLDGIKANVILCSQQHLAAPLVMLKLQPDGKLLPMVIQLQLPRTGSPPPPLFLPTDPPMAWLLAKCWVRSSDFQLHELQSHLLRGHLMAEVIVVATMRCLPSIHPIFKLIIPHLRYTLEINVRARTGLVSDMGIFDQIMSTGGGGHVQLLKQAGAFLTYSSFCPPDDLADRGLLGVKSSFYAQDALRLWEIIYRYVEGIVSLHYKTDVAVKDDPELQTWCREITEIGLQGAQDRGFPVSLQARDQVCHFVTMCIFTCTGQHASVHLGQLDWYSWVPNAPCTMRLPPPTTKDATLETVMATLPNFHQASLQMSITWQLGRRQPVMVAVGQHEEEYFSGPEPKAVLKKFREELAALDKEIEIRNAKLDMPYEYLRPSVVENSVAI
SMILES,Potency,outcome
Cc1[nH]nc(-c2ccc(O)cc2O)c1-c1ccc(Cl)cc1,9.99 µM (active),–
Cc1cccnc1NCc1ccc(O)c2ncccc12,23.9 µM (active),–
CCOC(=O)CNC(c1ccccc1)c1cc(Br)ccc1NC(=O)CCN1CCOCC1 (stereo not given),–,inactive
Cc1[nH]nc(-c2ccc(O)cc2O)c1Oc1ccccc1,15.6 µM (active),–
O=C(Nc1nnc(-c2ccc(Cl)cc2)o1)c1ccccc1Br,–,inactive
COc1ccc(-c2[nH]ncc2-c2ccc(Cl)cc2)c(O)c1,6.81 µM (active),–
CN(C)c1nccc(N(Cc2ccccc2)Cc2ccccc2)c1C#N,17.7 µM (active),–
CSc1ccc(S(=O)(=O)Nc2ccc(S(=O)(=O)Nc3ccc(C)cc3)cc2)cc1,45 µM (active),–
O=C(Nc1nnc(C2=COCCO2)o1)c1ccc(Cl)cc1,–,inactive
Cc1oc2c(O)c(O)ccc2c(=O)c1-c1cnn(-c2ccccc2)c1,18.9 µM (active),–
CCCOC(=O)c1ccc(Oc2cn[nH]c2-c2ccc(OC)cc2O)cc1,13.1 µM (active),–
COc1ccc(-c2n[nH]c(C)c2-c2ccc(Cl)cc2)c(O)c1,3.51 µM (active),–
O=S(=O)(Nc1ccc(O)c(Sc2nc3ccccc3s2)c1)c1ccc(Cl)cc1,12.6 µM (active),–
Cc1ccc(C(=O)/C=C/c2c[nH]c3ccccc23)cc1,20.6 µM (active),–
Oc1ccc(CN2CCCc3ccccc32)c2cccnc12,81.3 µM (active),–
